An excerpt weighted towards active compounds, which were near 0.9% of everything screened.
SRC3 TRFRET art – flags TR-FRET format artefacts in PPARgamma SRC-3 recruitment agonist screen | TR-FRET artefact counter-screen, PPARgamma/SRC-3 format; active compounds read high | TR-FRET ratio at 8 µM | 99,000 compounds, 0.39% hits | AID 1048
SRC1 TRFRET art – flags TR-FRET format artefacts in PPARgamma SRC-1 recruitment agonist screen. TR-FRET ratio at 8 µM. 99,000 compounds, 0.34% hits. AID 1051. TR-FRET detection artefact counter-screen, emission ratio; active compounds read high; in the data active means TR-FRET ratio above about 2300
TR-FRET SRC-2 ct – counter-screen for PPARgamma SRC-2 recruitment agonists: TR-FRET artefact; TR-FRET ratio at 8 µM; active compounds read high; 200,000 compounds, 0.4% hits
PPARg SRC2 recr – promotes SRC-2 coactivator recruitment by human PPARgamma. P37231. AID 1032. activation, % at 8 µM. 200,000 compounds, 0.34% hits. PPARgamma LBD-SRC-2 recruitment, biochemical; in the data active means activation above about 22%;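 further: 0% = vehicle and 100% = reference agonist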
Target sequence (P37231 whole entry, looked up, the tested form may be a part): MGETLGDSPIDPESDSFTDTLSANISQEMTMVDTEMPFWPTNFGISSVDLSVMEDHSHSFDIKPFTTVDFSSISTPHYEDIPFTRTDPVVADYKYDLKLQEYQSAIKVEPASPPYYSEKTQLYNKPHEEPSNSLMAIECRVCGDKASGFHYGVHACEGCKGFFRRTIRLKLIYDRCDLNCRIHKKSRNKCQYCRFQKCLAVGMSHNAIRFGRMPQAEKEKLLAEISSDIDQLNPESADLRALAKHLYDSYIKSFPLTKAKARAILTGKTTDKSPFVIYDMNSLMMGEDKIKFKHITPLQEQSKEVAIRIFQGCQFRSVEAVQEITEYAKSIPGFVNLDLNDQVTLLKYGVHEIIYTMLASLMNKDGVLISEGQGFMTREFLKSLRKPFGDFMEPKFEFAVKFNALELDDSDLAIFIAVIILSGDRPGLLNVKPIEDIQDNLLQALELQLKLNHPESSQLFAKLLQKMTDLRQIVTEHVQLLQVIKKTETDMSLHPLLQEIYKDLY
PPARg SRC1 recr – promotes SRC-1 coactivator recruitment by human PPARgamma; 200,000 compounds, 0.41% hits; PPARgamma-SRC-1 coactivator recruitment biochemical assay; AID 631; activation, % at 8 µM; in the data active means activation above about 19%;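 further: 0% = DMSO and 100% = reference agonist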
PPARg SRC3 recr – promotes SRC-3 coactivator recruitment by human PPARgamma; P37231; biochemical PPARgamma/SRC-3 coactivator recruitment assay; activation, % at 8 µM; 200,000 compounds, 0.26% hits; in the data active means activation above about 23%;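 further: 0% = DMSO and 100% = reference agonist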
Active calls of the source: *; / = not tested or not shown. Unless noted, no stated cut-off is given here; in the data, active means TR-FRET ratio above about 2000; inactive means the rest.

SMILES	SRC3 TRFRET art	SRC1 TRFRET art	TR-FRET SRC-2 ct	PPARg SRC2 recr	PPARg SRC1 recr	PPARg SRC3 recr
COc1ccc(CCN(C)S(=O)(=O)c2ccc(Cl)nc2)cc1OC	1616	1881	1975*	0	7	3
O=c1[nH]c(=S)[nH]c2sccc12	1856	2108	2050*	8	-1	6
Cc1noc(C)c1COc1cccc(C(=O)N2CCc3ccccc32)c1	1412	1659	1664	-3	0	-3
CCc1ccc(N/C(N)=N/c2nc(CSc3ccccn3)cc(=O)[nH]2)cc1	2114*	2062	1924	17	5	5
CCNc1nc(Oc2ccc(F)cc2)cc(C(F)(F)F)n1	1498	1898	1629	4	-3	4
N#Cc1cc2c(nc1SCC(=O)Nc1sc3c(c1C#N)CCC3)CCCC2	/	/	1572	10	14	2
N#C/C(=C\c1cccc2ccccc12)c1nn(-c2ccccc2)c(N)c1C#N	/	/	1650	17	19*	16
S=c1[nH]nc(-c2ccccc2)n1C1C=CCCC1 (configuration not stated)	1754	2316*	1669	3	5	-4
CCOC(=O)C1CCCN(C(=O)c2cc3ccccc3oc2=O)C1 (configuration not stated)	1996	1861	1641	-6	-6	10
O=C(COC(=O)CSCc1ccccc1)NCc1ccccc1	1456	1600	1536	-3	-6	-3
CCOC(=O)c1c(NC(=O)C(C)Sc2cn(C)c3ccccc23)sc2c1CCC2 (configuration not stated)	1894	1794	1483	24*	10	5
CC(=O)c1cnc(-c2ccccn2)s1	1464	1816	1664	-2	4	2
COc1ccc(N(CC(=O)Nc2cccc(N(C)S(C)(=O)=O)c2)S(=O)(=O)c2ccccc2)cc1Cl	1468	1474	1545	1	-4	0
O=C(N/N=C/c1cnc(N2CCCCC2)s1)c1ccc(Cl)cc1	1706	1954	1811	6	21*	4
Oc1ccc(C2Nc3cccc4cccc(c34)N2)c(O)c1	/	/	1494	19	30*	31*
Cc1cc(C)c(C#N)c(SCc2cc3c(cc2Cl)OCO3)n1	/	/	2388*	56*	3	-5
CCCCn1c(=S)[nH]c2ccc(N3CCOCC3)cc2c1=O	1807	1816	1492	14	-3	3
CCOC(=O)c1c(NC(=O)C(C)Sc2cccc[n+]2[O-])sc2c1CCN(Cc1ccccc1)C2 (configuration not stated)	1688	1633	1644	8	5	3
CC(=O)Nc1c(O)nc(SCC(=O)Nc2ccc(C(C)=O)cc2)[nH]c1=O	/	/	1727	8	5	26*
O=C(c1cc(-c2cccs2)nc2ccccc12)N1CCN(S(=O)(=O)c2ccccc2)CC1	/	/	2313*	2	-4	-5
C=CCSC1=NN2CCS(=O)(=O)N=C2S1	1713	1824	1578	0	12	4
CN1CCCN(Cc2nc(-c3ccc(Cl)cc3)no2)CC1	1686	1826	1376	2	8	5
C=CCNC(=O)c1ccc(-c2nc(-c3ccc(Cl)cc3Cl)cs2)cc1	/	/	1467	6	19*	5
FC(F)(F)c1nc(=S)c2ccccc2[nH]1	2198*	2370*	2366*	27*	23*	21
O=C(CCCCCn1c(=S)[nH]c2ccc(N3CCOCC3)cc2c1=O)NCc1ccc(Cl)cc1	2786*	2133	1687	6	5	8
SMILES	SRC3 TRFRET art	SRC1 TRFRET art	TR-FRET SRC-2 ct	PPARg SRC2 recr	PPARg SRC1 recr	PPARg SRC3 recr
CCOC(=O)c1ccc(NC(=O)Nc2cc(C)cc(C)n2)cc1	1531	1924	1399	-4	-6	0
O=C(c1ccc(Cn2c(=S)[nH]c3ccc(N4CCOCC4)cc3c2=O)cc1)N1CCN(c2ccc(F)cc2)CC1	3426*	3474*	2803*	17	20	14
Cc1ccc2cc(C#N)c(N3CCCN(C(=O)C4CCCO4)CC3)nc2c1 (configuration not stated)	/	/	1481	1	-2	-4
COc1ccc(C(=O)Nc2cc(C)c3c(=O)oc4ccccc4c3n2)cc1	/	/	1536	1	24*	-5
O=C(COC(=O)c1cc(-c2ccc(Cl)s2)nc2ccccc12)NCc1ccco1	/	/	1744	19	13	18
Cc1nn(Cc2c(F)cccc2Cl)c(C)c1[N+](=O)[O-]	1841	1688	1578	0	21*	0
CCOC(=O)c1sc(=NC(=O)c2ccc(OC)c(OC)c2)n(C)c1C	/	/	1525	4	80*	1
COc1cccc(-c2ccc(C#N)c(SCC(=O)NCCc3cccc(Cl)c3)n2)c1	/	/	1982*	21	11	17
CSc1ccccc1NC(=O)c1ccccc1C	1637	1722	1493	3	6	4
CCOC(=O)C1CCCN(C(=O)/C=C/c2ccccc2[N+](=O)[O-])C1 (configuration not stated)	1624	1654	1509	-7	3	2
CNC(=S)N1N=C(c2ccc(OC)cc2)CC1c1ccc(N(C)C)cc1 (configuration not stated)	/	/	1566	5	-2	13
O=C(COc1ccccc1-c1ccccc1)NCc1ccco1	1556	4796*	1456	3	54*	-5
CC1CCCCN1C(=O)Nc1cccc(C(F)(F)F)c1 (configuration not stated)	1831	2319*	1781	5	13	6
CCN(CC)c1ccc(/C=c2\sc3nc4ccccc4n3c2=O)c(O)c1	4506*	5472*	3056*	6	13	7
CCOc1nc(-c2ccccc2)ccc1-c1noc(-c2ccncc2)n1	1406	1933	1670	0	-4	2
COC(=O)c1cc2ccsc2n1Cc1ccccc1F	1517	1678	1445	7	4	2
NC(=S)Nc1cccc2cc3ccccc3cc12	/	/	1632	22*	14	16
CC(C)CNS(=O)(=O)c1cc(C(=O)OCC(=O)c2ccc3c(c2)OCCO3)c(Cl)cc1Cl	2107*	2142	1804	-3	-1	-2
CC(C)[C@H](NC(=O)OC(C)(C)C)c1nnc(SCc2cccc(F)c2)o1	/	/	1557	15	55*	5
CCCCC(CC)c1nnc(NC(=O)c2cccs2)s1 (configuration not stated)	1670	1873	1818	22*	-2	6
COc1ccc(N2CCC(CNC(=O)Nc3ccccc3)C2)cc1 (configuration not stated)	/	/	1624	24*	6	8
Cc1nn(-c2ccc(Cl)cc2)c2sc(C(=O)c3c(N)n(C)c(=O)n(C)c3=O)cc12	/	/	1492	-3	25*	-10
Cc1cccn2c(=O)c3cc(C(=O)NCC4CCCO4)c(=N)n(Cc4cccnc4)c3nc12 (configuration not stated)	1472	2542*	1761	4	17	2

Compound activity from PubChem.
